Measured values: PubChem BioAssay (NCI)
Compounds without any hit were thinned out: in the full panel of roughly 79,000, 15% have a hit. Activity calls are given as the source filed them. No stated cut-off is given here; in the data, active means growth inhibition above about 70%; inactive means the rest.

Test: NCI Yeast Anticancer Drug Screen. Data for the bub3 strain (AID 167)
Conditions: S. cerevisiae bub3 mutant strain, at 5.0 µM (retest, dose inferred, filed as 0.5), active compounds read high
How it was run: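 Readout: yeast growth inhibition, expressed relative to vehicle-only wells. The test organism is a mutant strain from a panel with lesions in DNA repair or checkpoint genes.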

Row | Compound | growth inhibition
1 | Cc1[nH]nc(-c2cccnc2)c1N=NN1CCOCC1 | -3% (inactive)
2 | CC1CCC2(CC1)NC1=C(CC(C)CC1)C1=C2CC(C)CC1 (configuration not stated) | -16% (inactive)
3 | CN(C)CC(CN1CCCC1)C(=O)c1ccccc1 (configuration not stated) | 6% (inactive)
4 | COc1ccc(/C(Cl)=C(/c2ccc(O)cc2)c2ccc(OCCN(C)C)cc2)cc1 | 26% (inactive)
5 | CCCCCC(Oc1ccc(Cl)cc1)C(=O)O (configuration not stated) | 7% (inactive)
6 | N#CSC#CCCC#CSC#N | 100% (active)
7 | COc1cc2c(c(C3C(=O)N(C)c4ccc(Br)cc43)c1OC)OCO2 (configuration not stated) | 4% (inactive)
8 | c1ccc(-c2cc(CN3CCOCC3)c(-c3ccccc3)o2)cc1 | 1% (inactive)
9 | CC(=O)Nc1c([N+](=O)[O-])cc2c3c(cccc13)C=C2 | 3% (inactive)
10 | CCOc1nc(N)nc(C)c1N=Nc1ccc(Br)cc1 | 4% (inactive)
11 | C=CC1(NC(=O)c2ccccc2)CCC(C(C)(C)C)CC1 (configuration not stated) | 2% (inactive)
12 | Cc1cccc2ccc3cc(CC(=O)O)c4cccc(C)c4c3c12 | 32% (inactive)
13 | CCCCSc1nc2c([nH]1)c(=S)n(C)c(=S)n2C | -12% (inactive)
14 | COC(=O)c1ccccc1CC(Cc1ccc2c(c1)CCC2)C(=O)OC (configuration not stated) | 16% (inactive)
15 | CCC(C)Sc1nc2c([nH]1)c(=S)n(C)c(=O)n2C (configuration not stated) | 16% (inactive)
16 | O=S(=O)(c1ccc(NC(=S)NCc2ccncc2)cc1)N1CCCCC1 | -31% (inactive)

Row | Compound | growth inhibition
17 | COc1ccccc1/C=C1\NC(=S)N(/C=C2\C(=O)Oc3ccccc3C2=O)C1=O | -27% (inactive)
18 | CC12C(=O)OC(=O)C1C1c3ccccc3C2c2ccccc21 (configuration not stated) | 54% (inactive)
19 | CCOC(=O)C(F)C(Br)C(=O)OCC (configuration not stated) | 99% (active)
20 | CCCCCCCCCCCCCCCCC/C=N\NC(=O)CCCC(=O)N/N=C/CCCCCCCCCCCCCCCCC | 7% (inactive)
21 | CC(C(=O)NN)C(O)C(C)(C)O (configuration not stated) | -2% (inactive)
22 | COC(=O)C1C2CC3c4[nH]c5cc(OC)c(Br)cc5c4CCN3CC2CC(OC(=O)c2cc(OC)c(OC)c(OC)c2)C1OC (configuration not stated) | -16% (inactive)
23 | CCCN(CCC)C(=S)N/N=C/c1cccc(C)n1 | -32% (inactive)
24 | Cc1cccc2c1Oc1ccccc1C2N1C(=O)/C(=C/c2cccs2)SC1=S (configuration not stated) | -8% (inactive)
25 | COc1ccc(OC(C)=O)c2c1CCC=CC2=O | 22% (inactive)
26 | COC(=O)CSc1nc2[nH]c(SC)c(C(N)=O)c2c(=O)n1-c1ccccc1 | 18% (inactive)
27 | O=C(Nc1ccc(Cl)c(Cl)c1Cl)Oc1c(Cl)c(Cl)c(Cl)c(Cl)c1Cl | 10% (inactive)
28 | COc1ccc(CCCC(=O)O)c2c(OC)cccc12 | 4% (inactive)
29 | FC(F)(F)c1ccc(Nc2ccc(C(F)(F)F)cc2)cc1 | -3% (inactive)
30 | O=C(c1ccccc1)C(Br)CCCC(Br)C(=O)c1ccccc1 (configuration not stated) | 23% (inactive)
31 | CC1(C)c2ccccc2Cc2cc3ccccc3nc21 | -3% (inactive)
32 | COc1ccc2c(c1)[n+]([O-])c(-c1ccc(Cl)c(Cl)c1)c(N)[n+]2[O-] | 76% (active)
